According to PubChem BioAssay AID1159580 (chemical genetic matrix, 2015):
About 2,000 (36%) of roughly 5,500 compounds were called active. About 18% were inconclusive and are not listed. The list shows a part of the results. A number with no mark means an inactive call. Rule as the data show it: active = normalized growth mostly below about 0.91 (no sharp cut-off); inconclusive = no clear call, values can overlap the other calls; inactive = mostly above about 0.92.

Experiment: chemical genetic growth profiling, strain panel (AID 1159580);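 also: tested at 20 µM; growth read once vehicle control cultures reached saturation at 30 °C; 1 = growth at the plate median or of vehicle wells; lower values mean less growth of the strain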
Conditions: growth OD
[1] = S. cerevisiae deletion strains, locus YAL013W, strain DEP1, active compounds read low
[2] = S. cerevisiae deletion strains, locus YBR229C, strain ROT2, active compounds read low
[3] = S. cerevisiae deletion strains, locus YDL101C, strain DUN1, active compounds read low
[4] = S. cerevisiae deletion strains, locus YDR150W, strain NUM1, active compounds read low
[5] = S. cerevisiae deletion strains, locus YEL061C, strain CIN8, active compounds read low
[6] = S. cerevisiae deletion strains, locus YGR078C, strain PAC10, active compounds read low
[7] = S. cerevisiae deletion strains, locus YHR030C, strain SLT2, active compounds read low
[8] = S. cerevisiae deletion strains, locus YHR087W, strain rtc3, active compounds read low
[9] = S. cerevisiae deletion strains, locus YJR043C, strain POL32, active compounds read low
[10] = S. cerevisiae deletion strains, locus YJR075W, strain HOC1, active compounds read low
[11] = S. cerevisiae deletion strains, locus YKL190W, strain CNB1, active compounds read low
[12] = S. cerevisiae deletion strains, locus YLR039C, strain RIC1, active compounds read low
[13] = S. cerevisiae deletion strains, locus YLR058C, strain SHM2 (second series), active compounds read low
[14] = S. cerevisiae deletion strains, locus YLR085C, strain ARP6, active compounds read low
[15] = S. cerevisiae deletion strains, locus YLR262C, strain YPT6, active compounds read low
[16] = S. cerevisiae deletion strains, locus YML094W, strain GIM5, active compounds read low
[17] = S. cerevisiae deletion strains, locus YMR219W, strain ESC1, active compounds read low
[18] = S. cerevisiae deletion strains, locus YMR263W, strain SAP30, active compounds read low
[19] = S. cerevisiae deletion strains, locus YNL153C, strain GIM3, active compounds read low
[20] = S. cerevisiae deletion strains, locus YNL298W, strain CLA4 (second series), active compounds read low
[21] = S. cerevisiae deletion strains, locus YNL322C, strain KRE1, active compounds read low
[22] = S. cerevisiae deletion strains, locus YNR030W, strain Alg12, active compounds read low
[23] = S. cerevisiae deletion strains, locus YPL055C, strain LGE1, active compounds read low
[24] = S. cerevisiae deletion strains, locus YPL241C, strain CIN2, active compounds read low
[25] = S. cerevisiae deletion strains, locus YPR135W, strain CTF4, active compounds read low
[26] = S. cerevisiae strains, strain wild type, active compounds read low
[27] = S. cerevisiae deletion strains, locus YAL040C, strain CLN3, active compounds read low
[28] = S. cerevisiae deletion strains, locus YER002W, strain NOP16, active compounds read low
[29] = S. cerevisiae deletion strains, locus YNL175C, strain NOP13, active compounds read low
[30] = S. cerevisiae deletion strains, locus YNL197C, strain WHI3, active compounds read low
[31] = S. cerevisiae deletion strains, locus YNL224C, strain SQS1, active compounds read low
[32] = S. cerevisiae deletion strains, locus YOR083W, strain WHI5 (second series), active compounds read low

Structure (SMILES): CC(C)(C)c1nccc(-c2nn(-c3ccc(F)cc3)ccc2=O)n1
- normalized growth [1]: 0.991
- normalized growth [2]: 0.988
- normalized growth (S. cerevisiae deletion strains, locus YCL061C, strain MRC1, active compounds read low): 1.02
- normalized growth [3]: 1.03
- normalized growth (S. cerevisiae deletion strains, locus YDL134C, strain PPH21, active compounds read low): 0.994
- normalized growth [4]: 0.9
- normalized growth [5]: 1.01
- normalized growth [6]: 1.01
- normalized growth [7]: 1.02
- normalized growth [8]: 0.985
- normalized growth (S. cerevisiae deletion strains, locus YJL187C, strain SWE1, active compounds read low): 1.03
- normalized growth [9]: 1
- normalized growth [10]: 1.03
- normalized growth [11]: 1.01
- normalized growth [12]: 0.99
- normalized growth [13]: 1
- normalized growth [14]: 1.15
- normalized growth [15]: 0.974
- normalized growth [16]: 1
- normalized growth [17]: 1
- normalized growth [18]: 0.995
- normalized growth [19]: 1.02
- normalized growth [20]: 1.03
- normalized growth [21]: 1
- normalized growth [22]: 0.999
- normalized growth (S. cerevisiae deletion strains, locus YOL006C, strain TOP1, active compounds read low): 1.09
- normalized growth [23]: 0.949
- normalized growth [24]: 1.04
- normalized growth [25]: 0.869
- normalized growth [26]: 0.99

Structure (SMILES): COc1ccc2[nH]c3c(c2c1)CCNC3
- normalized growth [27]: 0.974
- normalized growth [28]: 1.02
- normalized growth (S. cerevisiae deletion strains, locus YGR229C, strain SMI1, active compounds read low): 1.05
- normalized growth [10]: 1.01
- normalized growth (S. cerevisiae deletion strains, locus YNL128W, strain TEP1, active compounds read low): 0.996
- normalized growth [19]: 0.983
- normalized growth [29]: 0.985
- normalized growth [30]: 0.983
- normalized growth [31]: 1.01
- normalized growth [32]: 0.996
- normalized growth [23]: 1
- normalized growth [24]: 0.981

Structure (SMILES): Cc1ccc2[nH]c3c(c2c1)CCCC3
- normalized growth [1]: 0.853 (active)
- normalized growth [2]: 0.544 (active)
- normalized growth [3]: 0.778 (active)
- normalized growth [4]: 0.911
- normalized growth [5]: 0.738 (active)
- normalized growth [6]: 0.781 (active)
- normalized growth [7]: 0.377 (active)
- normalized growth [8]: 0.762 (active)
- normalized growth [9]: 0.869 (active)
- normalized growth [10]: 0.636 (active)
- normalized growth [11]: 0.989
- normalized growth [12]: 0.259 (active)
- normalized growth [13]: 0.867 (active)
- normalized growth [14]: 0.696 (active)
- normalized growth [15]: 0.224 (active)
- normalized growth [16]: 0.664 (active)
- normalized growth [17]: 0.828 (active)
- normalized growth [18]: 0.867 (active)
- normalized growth [19]: 0.807 (active)
- normalized growth [20]: 0.578 (active)
- normalized growth [21]: 0.949
- normalized growth [22]: 0.669 (active)
- normalized growth [23]: 0.822 (active)
- normalized growth [24]: 0.722 (active)
- normalized growth [25]: 0.477 (active)
- normalized growth [26]: 0.904 (active)

Structure (SMILES): O=C1Cc2c([nH]c3ccc(Br)cc23)-c2ccccc2N1
- normalized growth [27]: 0.964
- normalized growth (S. cerevisiae deletion strains, locus YCL061C, strain MRC1 (second series), active compounds read low): 0.991
- normalized growth [4]: 0.989
- normalized growth (S. cerevisiae deletion strains, locus YDR363W, strain ESC2, active compounds read low): 1.03
- normalized growth [28]: 1.01
- normalized growth [10]: 1.06
- normalized growth [29]: 0.984
- normalized growth [30]: 0.988
- normalized growth [31]: 0.998
- normalized growth [32]: 0.976
- normalized growth [24]: 0.985

Structure (SMILES): Brc1ccc2[nH]c3c(c2c1)CCC3
- normalized growth (S. cerevisiae deletion strains, locus YAR019C, strain CDC15, active compounds read low): 0.954
- normalized growth (S. cerevisiae deletion strains, locus YBL105C, strain PKC1, active compounds read low): 0.955
- normalized growth (S. cerevisiae deletion strains, locus YBR135W, strain CKS1, active compounds read low): 0.934
- normalized growth (S. cerevisiae deletion strains, locus YBR136W, strain MEC1, active compounds read low): 0.945
- normalized growth (S. cerevisiae deletion strains, locus YBR160W, strain CDC28, active compounds read low): 0.949
- normalized growth (S. cerevisiae deletion strains, locus YDL017W, strain CDC7, active compounds read low): 0.962
- normalized growth (S. cerevisiae deletion strains, locus YDL028C, strain MPS1, active compounds read low): 0.937
- normalized growth [3]: 0.966
- normalized growth (S. cerevisiae deletion strains, locus YDL108W, strain KIN28, active compounds read low): 0.932
- normalized growth (S. cerevisiae deletion strains, locus YDL132W, strain cdc53, active compounds read low): 0.962
- normalized growth (S. cerevisiae deletion strains, locus YDL214C, strain PRR2, active compounds read low): 0.69 (active)
- normalized growth (S. cerevisiae deletion strains, locus YDR052C, strain DBF4, active compounds read low): 0.975
- normalized growth (S. cerevisiae deletion strains, locus YDR054C, strain cdc34, active compounds read low): 0.97
- normalized growth (S. cerevisiae deletion strains, locus YDR226W, strain ADK1, active compounds read low): 0.96
- normalized growth (S. cerevisiae deletion strains, locus YDR477W, strain SNF1, active compounds read low): 0.712
- normalized growth (S. cerevisiae deletion strains, locus YER123W, strain YCK3, active compounds read low): 0.609 (active)
- normalized growth (S. cerevisiae deletion strains, locus YER133W, strain GLC7, active compounds read low): 0.668 (active)
- normalized growth (S. cerevisiae deletion strains, locus YFL009W, strain cdc4, active compounds read low): 0.946
- normalized growth (S. cerevisiae deletion strains, locus YFL029C, strain CAK1, active compounds read low): 0.942
- normalized growth (S. cerevisiae deletion strains, locus YFR003C, strain YPI1, active compounds read low): 0.952
- normalized growth (S. cerevisiae deletion strains, locus YFR019W, strain FAB1, active compounds read low): 0.759 (active)
- normalized growth (S. cerevisiae deletion strains, locus YFR028C, strain CDC14, active compounds read low): 0.969
- normalized growth (S. cerevisiae deletion strains, locus YGR040W, strain KSS1, active compounds read low): 0.716
- normalized growth (S. cerevisiae deletion strains, locus YGR052W, strain FMP48, active compounds read low): 0.595 (active)
- normalized growth (S. cerevisiae deletion strains, locus YGR092W, strain DBF2, active compounds read low): 0.621
- normalized growth [7]: 0.344 (active)
- normalized growth (S. cerevisiae deletion strains, locus YHR079C, strain IRE1, active compounds read low): 0.151 (active)
- normalized growth (S. cerevisiae deletion strains, locus YHR082C, strain KSP1, active compounds read low): 0.587 (active)
- normalized growth (S. cerevisiae deletion strains, locus YHR205W, strain SCH9, active compounds read low): 0.666
- normalized growth (S. cerevisiae deletion strains, locus YIL147C, strain SLN1, active compounds read low): 0.947
- normalized growth (S. cerevisiae deletion strains, locus YJL095W, strain BCK1, active compounds read low): 0.467 (active)
- normalized growth (S. cerevisiae deletion strains, locus YJL128C, strain PBS2, active compounds read low): 0.915
- normalized growth (S. cerevisiae deletion strains, locus YJL157C, strain FAR1, active compounds read low): 0.74
- normalized growth (S. cerevisiae deletion strains, locus YJR016C, strain ILV3, active compounds read low): 0.946
- normalized growth (S. cerevisiae deletion strains, locus YJR066W, strain TOR1 (second series), active compounds read low): 0.67
- normalized growth (S. cerevisiae deletion strains, locus YJR066W, strain TOR1, active compounds read low): 0.541
- normalized growth (S. cerevisiae deletion strains, locus YKL048C, strain ELM1, active compounds read low): 0.769 (active)
- normalized growth (S. cerevisiae deletion strains, locus YKL067W, strain YNK1, active compounds read low): 0.723 (active)
- normalized growth (S. cerevisiae deletion strains, locus YKL101W, strain HSL1, active compounds read low): 0.747
- normalized growth (S. cerevisiae deletion strains, locus YKL193C, strain SDS22, active compounds read low): 0.937
- normalized growth (S. cerevisiae deletion strains, locus YKL203C, strain TOR2, active compounds read low): 0.762
- normalized growth (S. cerevisiae deletion strains, locus YLR113W, strain HOG1, active compounds read low): 0.44 (active)
- normalized growth (S. cerevisiae deletion strains, locus YLR133W, strain CKI1, active compounds read low): 0.805
- normalized growth (S. cerevisiae deletion strains, locus YLR403W, strain SFP1, active compounds read low): 0.757
- normalized growth (S. cerevisiae deletion strains, locus YML070W, strain DAK1, active compounds read low): 0.651 (active)
- normalized growth (S. cerevisiae deletion strains, locus YMR001C, strain CDC5, active compounds read low): 0.94
- normalized growth (S. cerevisiae deletion strains, locus YMR205C, strain PFK2 (second series), active compounds read low): 0.784
- normalized growth (S. cerevisiae deletion strains, locus YMR277W, strain FCP1, active compounds read low): 0.948
- normalized growth (S. cerevisiae deletion strains, locus YNL006W, strain LST8, active compounds read low): 0.938
- normalized growth (S. cerevisiae deletion strains, locus YNL020C, strain ARK1, active compounds read low): 0.795
- normalized growth (S. cerevisiae deletion strains, locus YNL161W, strain CBK1, active compounds read low): 0.942
- normalized growth (S. cerevisiae deletion strains, locus YNL183C, strain NPR1, active compounds read low): 0.519 (active)
- normalized growth (S. cerevisiae deletion strains, locus YNL207W, strain RIO2, active compounds read low): 0.926
- normalized growth (S. cerevisiae deletion strains, locus YNL222W, strain SSU72, active compounds read low): 0.936
- normalized growth (S. cerevisiae deletion strains, locus YNL307C, strain MCK1 (second series), active compounds read low): 0.695
- normalized growth (S. cerevisiae deletion strains, locus YOL078W, strain AVO1, active compounds read low): 0.942
- normalized growth (S. cerevisiae deletion strains, locus YOL136C, strain PFK27, active compounds read low): 0.625 (active)
- normalized growth (S. cerevisiae deletion strains, locus YOR061W, strain CKA2, active compounds read low): 0.76
- normalized growth (S. cerevisiae deletion strains, locus YOR119C, strain RIO1, active compounds read low): 0.729
- normalized growth (S. cerevisiae deletion strains, locus YOR231W, strain MKK1, active compounds read low): 0.56 (active)
- normalized growth (S. cerevisiae deletion strains, locus YOR329C, strain SCD5, active compounds read low): 0.948
- normalized growth (S. cerevisiae deletion strains, locus YPL031C, strain PHO85, active compounds read low): 0.647 (active)
- normalized growth (S. cerevisiae deletion strains, locus YPL153C, strain RAD53, active compounds read low): 0.653 (active)
- normalized growth (S. cerevisiae deletion strains, locus YPL204W, strain HRR25, active compounds read low): 0.642 (active)
- normalized growth (S. cerevisiae deletion strains, locus YPL209C, strain IPL1, active compounds read low): 0.938
- normalized growth (S. cerevisiae deletion strains, locus YPL256C, strain CLN2, active compounds read low): 0.472 (active)
- normalized growth (S. cerevisiae deletion strains, locus YPR025C, strain CCL1, active compounds read low): 0.94
- normalized growth (S. cerevisiae deletion strains, locus YPR106W, strain ISR1, active compounds read low): 0.94
- normalized growth (S. cerevisiae deletion strains, locus YPR111W, strain DBF20, active compounds read low): 0.945
- normalized growth (S. cerevisiae deletion strains, strain NNK1, active compounds read low): 0.926
- normalized growth (S. cerevisiae deletion strains, strain TSCII, active compounds read low): 0.931
